Structures can show the parent of a compound that is named as a salt. ± gives the standard deviation of the averaged measurements.
System: A549
Assay: relative viability (normalised to negative control = 1, bortezomib = 0) (fraction); higher = less cytotoxic
Conditions: inflammatory serum-free RHB-A with cytokines + LPS, 5 d + 24 h CellTiter-Blue
Method: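 A549 KRAS-mutant NSCLC cells, pre-treated 5 µM GSK126 or vehicle (DMSO), were seeded at 250 cells/well in 384-well plates in serum-free RHB-A medium with inflammatory cytokines/LPS and treated with Selleck kinase inhibitor and NCI oncology compounds at 30 or 300 nM in triplicate, refreshed at 48 h. Viability was read by CellTiter-Blue after 5 d plus 24 h and normalised per plate with cellHTS2 (mean of bortezomib positive control = 0, mean of negative control = 1).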

[1] = compound 30 nM, GSK126 pretreatment: 5 uM GSK126
[2] = compound 30 nM, GSK126 pretreatment: none (vehicle)
[3] = compound 300 nM, GSK126 pretreatment: 5 uM GSK126
[4] = compound 300 nM, GSK126 pretreatment: none (vehicle)

SMILES	relative viability [1]	relative viability [2]	relative viability [3]	relative viability [4]
Cn1c(CCCC(=O)O)nc2cc(N(CCCl)CCCl)ccc21 [bendamustine hydrochloride]	0.713 ± 0.012	0.729 ± 0.045	0.784 ± 0.012	0.865 ± 0.056
N.N.[Cl][Pt][Cl] [Cisplatin]	0.813 ± 0.035	0.812 ± 0.029	0.839 ± 0.099	0.875 ± 0.018
CCN1CCN(C(=O)Cc2ccc(Nc3ncc(F)c(Nc4ccc(C(=O)Nc5ccccc5Cl)cc4)n3)cc2)CC1 [Aurora A Inhibitor I]	0.988 ± 0.045	1.02 ± 0.032	0.808 ± 0.14	0.671 ± 0.027
O=P1(N(CCCl)CCCl)NCCCO1 (stereo not given) [Cyclophosphamide monohydrate; Cyclophosphamide]	0.799 ± 0.035	0.813 ± 0.086	0.877 ± 0.031	0.941 ± 0.1
N[C@@H](Cc1ccc(N(CCCl)CCCl)cc1)C(=O)O [Melphalan]	0.835 ± 0.054	0.819 ± 0.11	0.874 ± 0.13	0.876 ± 0.068

From the supplement of paper PMC6279402
